Test results reported in PubChem BioAssay (NCATS).
Records with an inconclusive call do not appear. Active and inactive are the calls of the source. The call rests on the fitted dose curve; in most records, active means well fitted curve in the direction sought with a large enough effect; inconclusive means small, poorly fitted or top-dose-only effect, or another doubt; inactive means no such curve, though single readings can be large; an effect the other way counts as inactive or inconclusive. Where a SMILES comes first, the peptide text is derived from it. Bridges are numbered along the chain shown (N, C = ends). [ ]: non-standard residue; d: D form. hArg = N=C(N)NCCCC[C@H](N)C(=O)O; Mpa = O=C(O)CCS

What was measured:
[1] = qHTS of pediatric cancer cell lines to identify multiple opportunities for drug repurposing: Primary screen for Rh18 cells (AID 1347102); further: on the % scale 0 is the no-effect control and ±100 the full control effect; nearly all actives have a fitted effect of over 65% in size
Outline: (§1)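 Cells (500-1,000/well) in growth media were settled 5 h at 37 degrees C, then given compounds for 48 h. Viability was read as CellTiter-Glo luminescence. Primary runs used MIPE at 11 points (0.78 nM-46 µM) and NPC at 8 points (0.59 nM-46 µM); follow-ups used 11 points.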

[2] = qHTS of pediatric cancer cell lines to identify multiple opportunities for drug repurposing: Primary screen for OHS-50 cells (AID 1347103);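 further: plate controls were DMSO neutral control for no effect and bortezomib positive control for full effect; nearly all actives have a fitted effect of over 40% in size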
Outline: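 Cells (500-1,000/well) rested 5 h, then received compounds for 48 h; metabolically active cells were measured by CellTiter-Glo luminescence. Final concentrations spanned up to 46 µM (MIPE, 11-point) or 0.59 nM-46 µM (NPC, 8-point) in primary screens, 11-point in follow-ups.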

[3] = qHTS of pediatric cancer cell lines to identify multiple opportunities for drug repurposing: Primary screen for RD cells (AID 1347104);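 further: plate controls were DMSO for no effect and bortezomib for full effect; nearly all actives have a fitted effect of over 55% in size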
Outline: (§2)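 Luminescence from CellTiter-Glo served as readout of metabolically active cells after 48 h compound exposure. Titrations: MIPE 11-point, from 0.78 nM; NPC 8-point, from 0.59 nM (final). Concentration-response curves came straight from the primary screen.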

[4] = qHTS of pediatric cancer cell lines to identify multiple opportunities for drug repurposing: Primary screen for MG 63 (6-TG R) cells (AID 1347105); further: on the % scale 0 is the no-effect control and ±100 the full control effect; nearly all actives have a fitted effect of over 50% in size
Outline: as §2

[5] = qHTS of pediatric cancer cell lines to identify multiple opportunities for drug repurposing: Primary screen for Rh30 cells (AID 1347107); further: series mostly up to about 46 µM; on the % scale 0 is the no-effect control and ±100 the full control effect; nearly all actives have a fitted effect of over 75% in size
Outline: as §1

[6] = qHTS of pediatric cancer cell lines to identify multiple opportunities for drug repurposing: Primary screen for Rh41 cells (AID 1347108);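 further: series mostly up to about 46 µM; luminescence drop marks cytotoxic hits; nearly all actives have a fitted effect of over 70% in size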
Outline: as §2

[7] = qHTS of pediatric cancer cell lines to identify multiple opportunities for drug repurposing: Primary screen for control Hh wild type fibroblast cells (AID 1347106);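 further: series mostly up to about 46 µM; on the % scale 0 is the no-effect control and ±100 the full control effect; a drop in luminescence marks cytotoxicity and a rise apparent proliferation; nearly all actives have a fitted effect of over 55% in size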
Outline: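 Viability after 48 h compound treatment at 37C, 500-1,000 cells/well, read as ATP luminescence with CellTiter-Glo. Primary screens used 11-point (MIPE, 0.78 nM-46 µM) or 8-point (NPC, 0.59 nM-46 µM) final concentrations; follow-up screens used 11-point dilutions.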

Measured: activity change, negative = cytotoxic

O=C(O)CCCc1ccccc1
not listed: [7]
inactive: all other assays above

O=C(OOC(=O)c1ccccc1)c1ccccc1
not listed: [6] | [7]
inactive: all other assays above

CC(N)CCCC(C)(C)O (centres undefined)
not listed: [7]
inactive: all other assays above

NC(N)=NCCN1CCCCCCC1
inactive: [1] 6.63% [at 0.597 µM] | [2] 7.69% [at 0.73 µM] | [3] 3.85% [at 0.597 µM] | [7] 3.36% [at 0.597 µM] | [5] 25.1% [at 0.597 µM] | [6] 22.2% [at 0.597 µM]

CN1C(=O)CC(c2ccccc2)C1=O (centres undefined)
not listed: [5] | [7]
inactive: all other assays above

NC(=O)CCCCC1CCSS1 (centres undefined)
not listed: [7]
inactive: all other assays above

CN1C[C@@H]2C[C@H]1CN2c1cc2c(cc1F)c(=O)c(C(=O)O)cn2C1CC1
not listed: [4]
inactive: all other assays above

Cn1c(=O)c2c(ncn2CCO)n(C)c1=O
not listed: [7]
inactive: all other assays above

CCCCCCCC(=O)OCC(COC(=O)CCCCCCC)OC(=O)CCCCCCC
not listed: [7]
inactive: all other assays above

Cc1cc(C)nc(NS(=O)(=O)c2ccc(N)cc2)n1
not listed: [5] | [7]
inactive: all other assays above

CN1C(C)(C)CCCC1(C)C
not listed: [7]
inactive: all other assays above

CCN(CC)CCOC(=O)C(c1ccccc1)c1ccccc1
not listed: [7]
inactive: all other assays above

COc1ccccc1OCC(O)CO (centres undefined)
not listed: [7]
inactive: all other assays above

O=C1C(c2[nH]c3ccccc3c2O)=Nc2ccccc21
not listed: [4] | [6]
inactive: all other assays above

NC(=O)c1ccc([N+](=O)[O-])cc1Cl
inactive: [1] | [2] | [3] | [7]

COc1nccnc1NS(=O)(=O)c1ccc(N)cc1
not listed: [4]
inactive: all other assays above

NC(=O)[C@@H]1CSSCCC(=O)N[C@@H](CCCCN=C(N)N)C(=O)NCC(=O)N[C@@H](CC(=O)O)C(=O)N[C@@H](Cc2c[nH]c3ccccc23)C(=O)N2CCC[C@H]2C(=O)N1 ([Mpa][hArg]GDWPC-NH2; disulfide 1-7)
not listed: [7]
inactive: all other assays above

CC(=O)NS(=O)(=O)c1ccc(N)cc1
not listed: [4] | [6]
inactive: all other assays above

CN(C(=O)c1c(O)c2ccccc2n(C)c1=O)c1ccccc1
not listed: [7]
inactive: all other assays above

CCOC(=O)[C@H](CCc1ccccc1)N[C@@H](C)C(=O)N1Cc2cc(OC)c(OC)cc2C[C@H]1C(=O)O
not listed: [7]
inactive: all other assays above

NC(=O)NS(=O)(=O)c1ccc(N)cc1
not listed: [4]
inactive: all other assays above

CC(C)c1cc2c(cc1S(=O)(=O)O)[C@@]1(C)CCC[C@@](C)(C(=O)O)[C@@H]1CC2
inactive: [1] | [2] | [3] | [7]

Nc1ncnc2c1ncn2[C@@H]1O[C@H](COP(=O)(O)O)[C@@H](O)[C@H]1O
not listed: [7]
inactive: all other assays above

Cc1c(C)c2c(c(C)c1OC(=O)c1cccnc1)CC[C@@](C)(CCC[C@H](C)CCC[C@H](C)CCCC(C)C)O2
not listed: [4] | [6]
inactive: all other assays above

CCCCCOC(=O)Nc1nc(=O)n([C@@H]2O[C@H](C)[C@@H](O)[C@H]2O)cc1F
not listed: [6] | [7]
inactive: all other assays above

O=C(/C=C/c1ccc(O)c(O)c1)O[C@@H]1C[C@@](OC(=O)/C=C/c2ccc(O)c(O)c2)(C(=O)O)C[C@@H](O)[C@@H]1O
not listed: [4] | [6]
inactive: all other assays above

CCCCCCCCCCOc1cc2c(=O)c(C(=O)OCC)c[nH]c2cc1OCC
inactive: [1] 5.32% [at 4.84 µM] | [2] -4.02% [at 6.18 µM] | [3] 5.98% [at 4.84 µM] | [4] -13.3% [at 4.84 µM] | [5] 19.2% [at 4.84 µM] | [6] 18.9% [at 4.84 µM]

COc1ccc(Cc2cnc(N)nc2N)cc1OC
not listed: [7]
inactive: all other assays above

COC(=O)c1ccc(O)cc1
not listed: [7]
inactive: all other assays above

CCN(CC)CC1CCCCN1CC(=O)N1c2ccccc2C(=O)Nc2cccnc21 (centres undefined)
not listed: [7]
inactive: all other assays above

Cc1ncc(CO)c(CN)c1O
not listed: [5] | [7]
inactive: all other assays above

O=c1[nH]cnc2nc[nH]c12
not listed: [7]
inactive: all other assays above

O=C(O)[C@@H]1[C@H]2C[C@H]3c4[nH]c5ccccc5c4CCN3C[C@@H]2CC[C@@H]1O
not listed: [4]
inactive: all other assays above

O=C(O)c1ccc[n+]([O-])c1
inactive: [1] | [3] | [4] | [7]

O=C(/C=C/c1ccccc1)OCc1ccccc1
not listed: [4]
inactive: all other assays above

CC[N+](C)(CC)CCOC(=O)C1c2ccccc2Oc2ccccc21
not listed: [2] | [6]
inactive: all other assays above

O=C(O)c1cc(=O)c2ccccc2o1
not listed: [4]
inactive: all other assays above

C=CCOc1ccccc1OCC(O)CNC(C)C (centres undefined)
inactive: [1] | [2] | [3] | [6]

CCN(CC)S(=O)(=O)c1ccc(C(=O)O)cc1
not listed: [4]
inactive: all other assays above

CN[C@@H]1[C@@H](O)[C@@H](O[C@@H]2[C@H](O)[C@H](O[C@H]3OC(CN)=CC[C@H]3N)[C@@H](N)C[C@H]2N)OCC1(C)O (some centres undefined)
not listed: [2] | [6]
inactive: all other assays above

CCN1CC(CCN2CCOCC2)C(c2ccccc2)(c2ccccc2)C1=O (centres undefined)
not listed: [4]
inactive: all other assays above

Cc1ccc(S(=O)(=O)NC(=O)NC2CCCCCCC2)cc1
not listed: [4]
inactive: all other assays above

NC(=O)N[C@@H](CCC(=O)O)C(=O)O
not listed: [4]
inactive: all other assays above

CN1CC(=O)NC1=N
not listed: [4]
inactive: all other assays above

Cn1cc(C(=O)[C@@H]2CCc3nc[nH]c3C2)c2ccccc21
inactive: [1] | [3] | [4] | [7]

C=CCN1C[C@H](C(=O)N(CCCN(C)C)C(=O)NCC)C[C@@H]2c3cccc4[nH]cc(c34)C[C@H]21
not listed: [4]
inactive: all other assays above

CNCc1ccccc1
not listed: [4]
inactive: all other assays above

CN1CCCN=C1COC(=O)C(O)(c1ccccc1)C1CCCCC1 (centres undefined)
not listed: [3]
inactive: all other assays above

O=C(O)C(S)C(S)C(=O)O (centres undefined)
not listed: [4]
inactive: all other assays above

COc1ccc(C(=O)NCc2ccc(OCCN(C)C)cc2)cc1OC
inactive: [1] | [2] | [3] | [5]

N[C@@H](Cc1ccc(O)cc1)C(=O)O
inactive: [1] 18.9% [at 9.22 µM] | [3] 14.4% [at 9.22 µM] | [4] -16.1% [at 9.22 µM] | [7] 11.3% [at 9.22 µM] | [5] 21.6% [at 9.22 µM]

NS(=O)(=O)c1ccc(C(=O)O)cc1
not listed: [4]
inactive: all other assays above

O=C(c1ccccc1)C(O)c1ccccc1 (centres undefined)
not listed: [4]
inactive: all other assays above

CC(C)=CCC/C(C)=C/CO
not listed: [2] | [6]
inactive: all other assays above
